Common to all, as to details: mRNA level, 48 h; actives raise or lower the signal
Read-out in test [1]: growth arrest and DNA damage 45 (GADD45G), GADD45G (gene 10912)
The test is described as follows: LTEA_HepaRG_GADD45G: Life Technologies and Expression Analysis (LTEA) Assay for growth arrest and DNA damage 45 (GADD45G) using HepaRG (AID 2283499). The method in brief: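 GADD45G transcript level by qRT-PCR (housekeeping-normalized: ACTB, GAPDH, POLR2A) after 48 h chemical treatment of a single HepaRG lot in serum-free induction medium; eight-point half-log series up to 100 uM in 0.5% DMSO, duplicates, up- or down-regulation scored.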

Read-out in test [2]: Glutamate-cysteine ligase regulatory (GCLM), GCLM (gene 2730)
The test is described as follows: LTEA_HepaRG_GCLM: Life Technologies and Expression Analysis (LTEA) Assay for Glutamate-cysteine ligase regulatory (GCLM) using HepaRG (AID 2283500). In outline: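 In this multiplexed HepaRG gene-expression assay, GCLM mRNA change after 48 h treatment (8 concentrations, max 100 uM) was scored against DMSO by bidirectional curve fitting.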

Read-out in test [3]: Glutathione S-transferase M3 (GSTM3), GSTM3 (gene 2947)
The test is described as follows: LTEA_HepaRG_GSTM3: Life Technologies and Expression Analysis (LTEA) Assay for Glutathione S-transferase M3 (GSTM3) using HepaRG (AID 2283501). In outline:
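GSTM3 transcript levels came from Fluidigm TaqMan qRT-PCR normalized to three housekeeping genes, fitted in both directions against DMSO. HepaRG cultures received chemicals for 48 h in serum-free induction medium (0.5% DMSO), 8 half-log concentrations up to 100 uM, duplicate.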

Read-out in test [4]: Heat shock 70 kDa protein 1 (HSPA1A), gene 3303
The experiment in a line: LTEA_HepaRG_HSPA1A: Life Technologies and Expression Analysis (LTEA) Assay for Heat shock 70 kDa protein 1 (HSPA1A) using HepaRG (AID 2283502). In outline: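 An oxidative-stress marker readout: HepaRG cells treated 48 h in duplicate with an eight-point series (highest 100 uM) had HSPA1A mRNA quantified by TaqMan qRT-PCR. Activity was fitted in both directions using 0.5% DMSO as baseline.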

Read-out in test [5]: Hypoxia-inducible factor 1-alpha (Homo sapiens) (UniProt Q16665)
The test is described as follows: LTEA_HepaRG_HIF1A: Life Technologies and Expression Analysis (LTEA) Assay for Hypoxia-inducible factor 1 (HIF1A) Trancription factor using HepaRG (AID 2283503). In outline:
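Gain- or loss-of-signal HIF1A mRNA changes are fitted against a DMSO baseline. HepaRG cultures receive eight concentrations, highest 100 uM, for 48 h in serum-free induction medium with 0.5% DMSO.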

Read-out in test [6]: 3-Hydroxy-3-Methylglutaryl-CoA Synthase 2 (HMGCS2), HMGCS2 (gene 3158)
The test is described as follows: LTEA_HepaRG_HMGCS2: Life Technologies and Expression Analysis (LTEA) Assay for 3-Hydroxy-3-Methylglutaryl-CoA Synthase 2 (HMGCS2) using HepaRG (AID 2283504). In outline: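 Readout is HMGCS2 transcript by qRT-PCR, housekeeping-normalised (ACTB/GAPDH/POLR2A) and fitted bidirectionally against 0.5% DMSO. Differentiated HepaRG cells received chemicals 48 h, duplicate wells, eight half-log concentrations topping at 100 uM.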

Read-out in a further test: HGF (gene 3082)
The experiment in a line: LTEA_HepaRG_HGF: Life Technologies and Expression Analysis (LTEA) Assay for Hepatocyte Growth Facto (HGF) using HepaRG (AID 2283505). The method in brief: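 HGF transcript was quantified by TaqMan qRT-PCR against three housekeeping genes after 48 h treatment of HepaRG cells. Exposure ran in duplicate over eight half-log steps topping at 100 uM in 0.5% DMSO vehicle.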

Read-out in test [7]: Insulin Like Growth Factor 1 (IGF1), IGF1 (gene 3479)
The experiment in a line: LTEA_HepaRG_IGF1: Life Technologies and Expression Analysis (LTEA) Assay for Insulin Like Growth Factor 1 (IGF1) using HepaRG (AID 2283506). The method in brief: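 Endpoint: IGF1 mRNA change by qRT-PCR, housekeeping-normalized, fitted bidirectionally relative to 0.5% DMSO vehicle. Human HepaRG cells were treated 48 h in serum-free induction medium, eight half-log concentrations topping at 100 uM.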

Read-out in test [8]: Intercellular Adhesion Molecule 1 (ICAM1), ICAM1 (gene 3383)
The experiment in a line: LTEA_HepaRG_ICAM1: Life Technologies and Expression Analysis (LTEA) Assay for Intercellular Adhesion Molecule 1 (ICAM1) using HepaRG (AID 2283507). The method in brief: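 ICAM1 transcript levels measured by qRT-PCR, normalized to three housekeeping genes (ACTB, GAPDH, POLR2A), after 48 h chemical exposure of HepaRG cells. Duplicate eight-point half-log series from 100 uM in 0.5% DMSO; gain or loss fitted against vehicle.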

Read-out in test [9]: Insulin-like growth factor-binding protein 1 (IGFBP1), IGFBP1 (gene 3484)
The test is described as follows: LTEA_HepaRG_IGFBP1: Life Technologies and Expression Analysis (LTEA) Assay for Insulin-like growth factor-binding protein 1 (IGFBP1) using HepaRG (AID 2283508). The method in brief: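 Read-out is qRT-PCR transcript level normalized to three housekeeping genes, fitted in both directions against 0.5% DMSO. Differentiated HepaRG cells received eight half-log concentrations (top 100 uM) in duplicate for 48 h in serum-free induction medium.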

Read-out in test [10]: Interleukin 6 (IL6), IL6 (gene 3569)
The test is described as follows: LTEA_HepaRG_IL6: Life Technologies and Expression Analysis (LTEA) Assay for Interleukin 6 (IL6) using HepaRG (AID 2283509). The method in brief:
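Changes in IL6 mRNA, up or down relative to 0.5% DMSO controls, were derived from concentration-response curves in human HepaRG cells treated for 48 h at up to 100 uM, with ACTB, GAPDH and POLR2A as normalizers.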

Read-out in test [11]: Interleukin 6 Receptor (IL6R), IL6R (gene 3570)
The experiment in a line: LTEA_HepaRG_IL6R: Life Technologies and Expression Analysis (LTEA) Assay for Interleukin 6 Receptor (IL6R) using HepaRG (AID 2283510).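 For AC50: differentiated human HepaRG liver cells in serum-free induction medium.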 In outline:
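In this HepaRG screen, test chemicals act on cells for 48 h at up to 100 uM (eight half-log points, duplicate wells). IL6R expression is quantified by qRT-PCR after normalization to ACTB, GAPDH and POLR2A, with DMSO as baseline.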

Read-out in test [12]: Potassium channel subfamily K member 1 (KCNK1), KCNK1 (gene 3775)
The experiment in a line: LTEA_HepaRG_KCNK1: Life Technologies and Expression Analysis (LTEA) Assay for Potassium channel subfamily K member 1 (KCNK1) using HepaRG (AID 2283511). The method in brief:
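Human HepaRG cultures receive test chemicals for 48 h in 0.5% DMSO, top concentration 100 uM with half-log dilutions. Induction or suppression of KCNK1 mRNA relative to DMSO is derived by bidirectional fitting of qRT-PCR data.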

Read-out in test [13]: Keratin 19 (KRT19), KRT19 (gene 3880)
The test is described as follows: LTEA_HepaRG_KRT19: Life Technologies and Expression Analysis (LTEA) Assay for Keratin 19 (KRT19) using HepaRG (AID 2283512). In outline:
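KRT19 transcript measured by TaqMan qRT-PCR, referenced to three housekeeping genes, after HepaRG cells received test chemicals for 48 h. Eight half-log concentrations, top 100 uM, 0.5% DMSO vehicle; increases and decreases both fitted.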

Read-out in test [14]: JUN Transcription Factor, JUN (gene 3725)
The test is described as follows: LTEA_HepaRG_JUN: Life Technologies and Expression Analysis (LTEA) Assay for JUN Transcription Factor using HepaRG (AID 2283513). In outline: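 Gene-expression endpoint: JUN mRNA (qRT-PCR, normalized to three reference genes) in HepaRG cultures treated 48 h with chemicals, duplicate wells, 100 uM maximum with half-log dilutions; bidirectional fitting relative to 0.5% DMSO.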

Read-out in test [15]: Lipoprotein lipase (LPL), LPL (gene 4023)
The test is described as follows: LTEA_HepaRG_LPL: Life Technologies and Expression Analysis (LTEA) Assay for Lipoprotein lipase (LPL) using HepaRG (AID 2283515). In outline:
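Concentration-response testing used half-log steps from 100 uM in 0.5% DMSO on human HepaRG cells, 48 h, duplicate wells. Phenobarbital 1 mM served as induction control; LPL mRNA was normalized to ACTB, GAPDH, POLR2A.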

Read-out in test [16]: matrix metalloproteinase-10 (MMP10), MMP10 (gene 4319)
The test is described as follows: LTEA_HepaRG_MMP10: Life Technologies and Expression Analysis (LTEA) Assay for matrix metalloproteinase-10 (MMP10) using HepaRG (AID 2283517). In outline:
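In differentiated HepaRG cultures kept in 0.5% DMSO, test chemicals act for 48 h over an eight-point range with a top dose of 100 uM. Expression is then quantified by TaqMan RT-PCR against ACTB, GAPDH and POLR2A.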

Read-out in another test: MYC, MYC (gene 4609)
The experiment in a line: LTEA_HepaRG_MYC: Life Technologies and Expression Analysis (LTEA) Assay for MYC using HepaRG (AID 2283518). The method in brief: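 MYC transcript changes, up or down relative to 0.5% DMSO, from TaqMan qRT-PCR normalized to three housekeeping genes. Human HepaRG cultures received chemicals for 48 h at eight half-log concentrations up to 100 uM, in duplicate.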

Read-out in test [17]: MicroRNA 122 (MIR122), gene 406906
The experiment in a line: LTEA_HepaRG_MIR122: Life Technologies and Expression Analysis (LTEA) Assay for MicroRNA 122 (MIR122) using HepaRG (AID 2283516). Note: the transcript read is the microRNA miR-122. In outline: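 Changes in transcript abundance, up or down relative to 0.5% DMSO vehicle, were scored after 48 h chemical treatment of HepaRG cells (maximum 100 uM). Quantification used TaqMan qRT-PCR normalized to housekeeping genes.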

Read-out in test [18]: Lipase C (LIPC), LIPC (gene 3990)
The experiment in a line: LTEA_HepaRG_LIPC: Life Technologies and Expression Analysis (LTEA) Assay for Lipase C (LIPC) using HepaRG (AID 2283514). In outline: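 In this multiplexed gene-expression screen, human HepaRG cultures received test chemicals for 48 h across eight concentrations with 100 uM highest, in duplicate. Values reflect LIPC mRNA induction or suppression versus DMSO vehicle, from normalized qRT-PCR.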

The term AC50 denotes the midpoint of the concentration-response curve, whichever way the signal moves.

The source holds several records for some structures; these can differ, active in one and inactive in another. Activity calls are given as the source filed them. Rule for the calls: active = hit-call score of the fitted dose curve at least 0.9, where 1 is the maximum; inactive = score below 0.9.

Chain of Hypoxia-inducible factor 1-alpha (Homo sapiens) (Q16665 whole entry, looked up): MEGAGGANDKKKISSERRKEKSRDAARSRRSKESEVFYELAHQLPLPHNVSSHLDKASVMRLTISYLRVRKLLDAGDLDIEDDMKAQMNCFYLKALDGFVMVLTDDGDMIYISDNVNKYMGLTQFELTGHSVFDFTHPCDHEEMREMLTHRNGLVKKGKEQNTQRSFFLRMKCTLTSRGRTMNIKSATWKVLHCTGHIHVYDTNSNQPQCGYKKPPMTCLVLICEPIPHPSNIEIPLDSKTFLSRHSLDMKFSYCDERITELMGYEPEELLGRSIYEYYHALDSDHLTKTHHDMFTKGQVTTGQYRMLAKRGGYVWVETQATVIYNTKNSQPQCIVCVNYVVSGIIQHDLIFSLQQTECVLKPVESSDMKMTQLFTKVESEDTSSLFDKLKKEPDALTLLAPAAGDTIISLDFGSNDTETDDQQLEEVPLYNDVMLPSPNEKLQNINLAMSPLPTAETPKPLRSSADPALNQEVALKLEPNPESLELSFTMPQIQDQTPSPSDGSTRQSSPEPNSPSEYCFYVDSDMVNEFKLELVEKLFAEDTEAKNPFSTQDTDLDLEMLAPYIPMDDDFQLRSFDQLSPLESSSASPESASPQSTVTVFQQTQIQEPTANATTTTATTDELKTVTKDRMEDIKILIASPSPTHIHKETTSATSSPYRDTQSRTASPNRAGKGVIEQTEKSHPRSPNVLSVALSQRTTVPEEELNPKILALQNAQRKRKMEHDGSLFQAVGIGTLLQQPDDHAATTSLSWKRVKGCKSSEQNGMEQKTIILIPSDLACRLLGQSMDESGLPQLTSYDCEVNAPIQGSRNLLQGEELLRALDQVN

Consider `Oc1ccc(C(c2ccc(O)cc2)C(Cl)(Cl)Cl)cc1`, for which the AC50 in test [1] was 78.9 µM (active); in test [4], 94.5 µM (active); in [5] it was 79.5 µM (active); in test [6], 92.8 µM (active); in the test with HGF (gene 3082) it was 83.7 µM (active); in test [8] it was 79.3 µM (active). In addition, the AC50 in [9] is 88.5 µM (active); in test [10], 77.1 µM (active); in test [11], 87.8 µM (active); in test [13], 50 µM (active); in [14], 91.7 µM (active); in test [15] it was 85 µM (active). The AC50 in test [16] is 78.6 µM (active); with MYC, MYC (gene 4609), 78 µM (active). For the same compound, the call in [2], in test [3], in test [7] and in test [12] was inactive.
`CC(C)(c1ccc(O)cc1)c1ccc(O)cc1`: the call (in [1]; in test [2]; in test [3]; in [4]; in [5]; with HGF (gene 3082)) was inactive. Besides, the compound was classed as inactive in test [7], in [8], in test [9], in [10], in test [11] and in [12]. Also, the outcome was “inactive” in test [13]; “inactive” in test [14]; “inactive” in [15]; “inactive” in [17]; “inactive” in test [16]; “inactive” in the test with MYC, MYC (gene 4609). Besides, the AC50 in test [4] is 0.0172 µM (active); in the test with MYC, MYC (gene 4609), 9.92 µM (active).
For `c1ccc(Nc2ccccc2)cc1`, the result in test [1], in test [2], in [3], in [4], in test [5] and in test [6] was inactive. In addition, the call (in the test with HGF (gene 3082); in [7]; in [8]; in test [9]; in test [10]; in [11]) was inactive. Moreover, the compound was called inactive in test [12], in [13], in [14], in test [18], in test [15] and in [17]. Further, the outcome was “inactive” in [16] and “inactive” with MYC, MYC (gene 4609).

(Values after PubChem BioAssay (EPA / NIEHS).)
